High-throughput results (PubChem BioAssay)
ERAP1 HTS inh: inhibitors of human ERAP1 aminopeptidase. Q9NZ08. recombinant ERAP1, Leu-AMC fluorescence, 60 min. inhibition, % at 10.7 µM. hit rate 0.15% among 340,000. AID 652197;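 active means mean replicate inhibition of at least 30%, or all replicates individually reaching that 30% level; inactive means mean below 30% and not every replicate reaching it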;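 further: 0% = neutral control wells and 100% = L-leucinethiol positive control wells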
RAD52 anneal inh: blocks human RAD52 DNA annealing. P43351. recombinant RAD52 DNA annealing, FRET fluorescence. inhibition, % at 18.7 µM. hit rate 0.46% among 360,000. AID 651710;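 active means every replicate showing at least 50% inhibition; inconclusive means mean inhibition at least 50% but not in every replicate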
Target sequence (P43351 whole entry, looked up): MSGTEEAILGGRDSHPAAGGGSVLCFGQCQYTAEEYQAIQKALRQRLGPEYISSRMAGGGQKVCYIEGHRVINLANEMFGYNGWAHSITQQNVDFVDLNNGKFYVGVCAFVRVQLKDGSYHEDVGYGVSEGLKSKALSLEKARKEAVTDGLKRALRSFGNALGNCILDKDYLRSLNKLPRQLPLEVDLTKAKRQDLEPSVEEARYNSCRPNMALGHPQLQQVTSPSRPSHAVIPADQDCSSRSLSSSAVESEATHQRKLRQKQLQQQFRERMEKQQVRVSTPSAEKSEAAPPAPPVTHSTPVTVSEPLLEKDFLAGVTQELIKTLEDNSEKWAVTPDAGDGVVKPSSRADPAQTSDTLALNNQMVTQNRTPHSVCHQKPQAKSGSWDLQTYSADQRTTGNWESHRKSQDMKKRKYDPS
FGF22 binding: FGF22 (human) thermal shift binding. hit rate 1.5% among 340,000. AID 651658. recombinant FGF22 thermal shift, SYPRO orange fluorescence; percent of sucrose octasulfate shift, DMSO zero. activity (Tm shift, normalised), % at 9.99 µM;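 active means mean Tm shift, scaled 0 neutral to 100 positive control, at about 1.3% or above, every replicate too, limit read from the data; inconclusive means no clear call, values can overlap the other calls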
Target sequence (Q9HCT0 whole entry, looked up): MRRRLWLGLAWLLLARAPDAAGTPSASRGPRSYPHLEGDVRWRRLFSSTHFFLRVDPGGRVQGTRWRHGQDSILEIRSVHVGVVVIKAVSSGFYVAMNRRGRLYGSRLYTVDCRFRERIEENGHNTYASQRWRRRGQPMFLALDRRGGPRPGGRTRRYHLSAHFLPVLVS
DENV2 CPE rescue: DENV2-induced cell death inhibition; AID 651640; CPE inhibition, % at 9.99 µM; hit rate 1.7% among 350,000; DENV2-infected cells, cytopathic effect rescue, plate reader; in the data active means CPE inhibition above about 20%, passing the limit was not always enough; inconclusive means no clear call, values can overlap the other calls; tested in BHK-21 cells;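 further: 0% = median of neutral control wells and 100% = median of positive control wells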
MLL AF4-AF9 inh: inhibitors of human MLL-AF4/AF9 interaction | AlphaScreen, biotin-AF4 peptide binding to FLAG-AF9 | inhibition, % at 10 µM | hit rate 0.47% among 350,000;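 active means every replicate reaching a set inhibition limit, whatever the replicate mean, cut at about 25% in these data; inconclusive means mean inhibition reaches that limit but some replicates miss it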;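 further: 0% = plate neutral control median and 100% = total signal loss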
* marks the source's active call; other numbers are inactive results; ? = inconclusive; . = no result shown. Sampled rows, rich in hits. Any-hit rate of the full collection: about 4%.

SMILES	ERAP1 HTS inh	RAD52 anneal inh	FGF22 binding	DENV2 CPE rescue	MLL AF4-AF9 inh
C[C@@H]1CN([C@@H](C)CO)C(=O)CCCn2nncc2CO[C@@H]1CN(C)CC1CCCCC1	0.5	-5.5	0.0	58.9*	0.7
O=C1CCCN1Cc1ccccc1	-0.2	13.3	-0.3	0.0	-1.9
C[C@@H]1CCCCO[C@@H](CN(C)Cc2ccc(Cl)c(Cl)c2)[C@H](C)CN([C@@H](C)CO)C(=O)c2cc(NC(=O)Nc3ccccc3)ccc2O1	-0.3	-6.6	-0.2	32.5*	-1.3
Cc1noc(C)c1NC(=O)N(C)C[C@H]1Oc2ccc(NC(=O)Nc3cccc4ccccc34)cc2C(=O)N([C@@H](C)CO)C[C@H]1C	-0.4	-12.4	-0.2	5.2	6.4
COc1ccc(S(=O)(=O)Nc2ccc3c(c2)C(=O)N([C@H](C)CO)C[C@H](C)[C@H](CN(C)C(=O)CCCN(C)C)OCCCC[C@H](C)O3)cc1	-3.0	12.1	-0.2	21.6*	3.1
COc1ccc(CCN2C(=O)CS/C2=N\NC(=O)c2cccs2)cc1OC	0.2	-9.3	43.9*	-2.8	-0.8
CN(CCOc1ccc(Cl)cc1)CC(=O)Nc1ccc(OC(F)(F)F)cc1	1.1	5.5	-0.1	2.1	0.9
C[C@@H]1CCCCO[C@@H](CN(C)S(=O)(=O)c2cn(C)cn2)[C@@H](C)CN([C@H](C)CO)C(=O)c2cc(NC(=O)c3ccccc3)ccc2O1	1.8	-6.2	-0.1	-4.7	-1.3
CCCc1cc(=O)[nH]c(SCc2nc3ccc([N+](=O)[O-])cc3[nH]2)n1	-3.3	-2.3	43.3*	-2.8	-3.4
C/C(=N/NC(=O)c1cc(-c2ccc(Br)s2)[nH]n1)c1ccco1	-3.2	-18.8	1.4*	4.3	0.5
COCCNC(=O)C[C@H]1CC[C@@H]2[C@@H](COc3ccc(NC(=O)c4cnccn4)cc3C(=O)N2C)O1	1.6	-0.8	-0.1	6.5	-1.2
CC(C)CC#Cc1ccc2c(c1)O[C@@H](CN(C)C(=O)Nc1ccccc1)[C@@H](C)CN([C@@H](C)CO)S2(=O)=O	-0.8	8.9	-0.2	-6.3	-4.5
NC(=O)c1ncn([C@@H]2O[C@H](CNCc3cccn3-c3ccncc3)[C@@H](O)[C@H]2O)n1	1.1	4.7	43.1*	7.1	-4.0
CSc1nc(S(=O)(=O)c2ccccc2)c(Cl)s1	-1.7	-10.1	43.0*	.	0.4
COc1ccc(C#Cc2ccc([C@@H]3[C@@H](CO)N4CCCCN(Cc5ccccc5F)C[C@H]34)cc2)cc1	-0.8	-4.4	-0.3	-33.9	29.2*
C[C@@H]1CN([C@@H](C)CO)C(=O)c2cccc(NC(=O)C3CC3)c2O[C@@H]1CN(C)S(=O)(=O)c1cn(C)cn1	-0.7	-7.0	-0.1	28.6*	-2.2
c1nc(NCCN2CCOCC2)c2sc3nc(N4CCOCC4)c4c(c3c2n1)CCC4	0.0	26.6	-0.3	-3.6	4.3
COCCNCc1ccccc1	-0.4	-6.1	0.2	0.0	-1.2
CCN(C[C@@H]1N[C@@H](CO)[C@@H]1c1ccccc1)C(=O)c1ccncc1	1.2	-5.8	-0.7	22.0*	-1.4
CC1(C)N=C(N)NC(Nc2ccccc2Cl)=N1	-0.5	-4.2	43.0*	8.0	0.7
O=C(NCCN1CCCCC1)[C@H]1N[C@H]2c3ccc(-c4ccncc4)c(=O)n3C[C@H]2[C@@H]1CO	1.8	6.6	-0.2	-1.9	3.8
CCCN1C[C@H](C)[C@@H](OC)CN(C)C(=O)c2cc(NC(=O)Nc3ccccc3F)ccc2OC[C@H]1C	.	-8.9	0.0	28.8*	1.7
C[C@@H]1CCCCO[C@H](CN(C)Cc2ccc(Cl)c(Cl)c2)[C@H](C)CN([C@@H](C)CO)C(=O)c2cc(NS(=O)(=O)c3cn(C)cn3)ccc2O1	0.8	8.2	-0.3	-3.3	9.6
COCC#Cc1ccc2c(c1)O[C@@H](CN(C)C(=O)Nc1ccccc1F)[C@H](C)CN([C@@H](C)CO)S2(=O)=O	7.1	-2.9	-0.1	90.1*	-2.1
Cc1nn2c(C)c(C(=O)Nc3ccccc3)cnc2c1-c1ccccc1	6.9	-4.8	-0.6	41.7*	1.0
SMILES	ERAP1 HTS inh	RAD52 anneal inh	FGF22 binding	DENV2 CPE rescue	MLL AF4-AF9 inh
COc1ccccc1N1CCN(Cc2ccc(C(=O)O)cc2)CC1	-1.8	1.8	-0.2	0.4	-4.3
C[C@H]1CN([C@@H](C)CO)C(=O)c2cc(C#CC3(O)CCCC3)cnc2O[C@H]1CN(C)C(=O)CC1CC1	-2.1	0.4	0.8	-6.2	-3.1
CCN(CC)Cc1c(C(=O)N/N=C(\C)c2ccncc2)nnn1-c1nonc1N	-0.1	-2.0	-0.1	-0.5	43.0*
CC(C)(C)NCC(O)COc1ccc(Br)cc1 (stereo not drawn)	-5.1	-6.7	43.6*	.	-1.3
O=C(CN1CCN(S(=O)(=O)c2ccccc2F)CC1)NC1CCCC1	2.1	-9.5	41.9	21.6*	-0.6
C/C=C/c1ccc([C@H]2[C@@H](CO)N(C(=O)c3cnccn3)C23CN(C(=O)C2CC2)C3)cc1	0.8	-5.5	.	-0.3	-0.5
C[C@@H]1CCCCO[C@@H](CN(C)C)[C@H](C)CN([C@H](C)CO)C(=O)c2cc(NC(=O)c3ccncc3)ccc2O1	0.2	-12.3	.	3.7	-4.0
COC(=O)C1CCN(C(=O)Cc2ccc(C)cc2)CC1	2.9	-12.8	.	.	.
CS(=O)(=O)c1cccc(-c2csc(N3CCC(C(N)=O)CC3)n2)c1	4.9	-7.7	43.1*	.	-1.2
COc1ccc2c3c([nH]c2c1)[C@H](CO)N(C(=O)c1cccc(F)c1)CC31CCN(C(=O)c2ccccc2)CC1	-2.4	8.9	-0.1	11.6	0.6
OC[C@@H]1[C@H](c2ccc(C3=CCCC3)cc2)[C@H]2CN(CCC(F)(F)F)CCCCN12	1.5	40.1	0.2	0.4	16.4
C[C@H](CO)N1C[C@H](C)[C@H](CN(C)C(=O)Nc2ccccc2)Oc2ccc(N(C)C)cc2CC1=O	0.8	13.3	0.0	44.7*	-1.4
O=C(c1cccnc1)N1CC[C@@H]2[C@H](CO)Nc3ccc(-c4ccc(F)cc4)cc3[C@@H]21	-1.0	-124.6	0.1	11.5	-1.2
CC=Cc1ccc2n(c1=O)C[C@@H]1[C@@H](CO)[C@H](C(=O)NC3CCC3)N(Cc3ccncc3)[C@H]21 (mixture of isomers)	-1.9	-21.9	.	-4.7	-4.2
COc1cccc(C#Cc2cnc3c(c2)C(=O)N([C@H](C)CO)C[C@@H](C)[C@H](CN(C)C(=O)C2CCC2)O3)c1	-3.5	11.3	-0.2	20.1*	0.2
CCn1c(/C=C/c2cc[n+](C)cc2)nc2ccccc21	59.0*	-43.5	0.1	-1.9	-0.3
CO[C@H]1CN(C)C(=O)c2cc(NC(=O)C3CC3)ccc2OC[C@H](C)N(C(C)=O)C[C@@H]1C	0.1	-7.4	-0.2	-4.5	-2.2
CC(Oc1ncnc2ccccc12)C(=O)Nc1cccc(S(=O)(=O)N2CCOCC2)c1 (stereo not drawn)	-3.2	-13.8	0.0	-5.6	28.8*
O=C(C[C@@H]1CC[C@H]2[C@@H](COC[C@@H](O)CN2S(=O)(=O)c2ccccc2)O1)NCc1ccc(-c2ccccc2)cc1	0.7	59.3*	-0.1	2.5	9.9
